# Experimental data reported in PubChem BioAssay (NCATS).
# Activity calls are given as the source filed them. Calls follow the shape of the dose curve; as a rule, active = well fitted curve in the direction sought with a large enough effect; inconclusive = small, poorly fitted or top-dose-only effect, or another doubt; inactive = no such curve, though single readings can be large or run the other way.
# Molecular target: Alpha-galactosidase (Coffea arabica) (UniProt Q42656)
# Experiment: Counterscreen for Glucocerebrosidase Inhibitors: qHTS Assay for Coffee Bean alpha-Galactosidase at pH 4.5 (AID 957)
# Conditions: purified coffee bean alpha-galactosidase, fluorogenic substrate; series mostly up to 76.9 µM
# Summary of the method: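 Fluorogenic read-out: 4-methylumbelliferone at Ex 365/Em 440 nm after NaOH/glycine stop (pH 10). Enzyme 2 nM, 4-MU-alpha-galactoside 80 uM, citrate buffer pH 4.5, 20 min RT; normalized to no-enzyme and enzyme controls.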
# Sequence of Alpha-galactosidase (Coffea arabica) (Q42656 whole entry, looked up): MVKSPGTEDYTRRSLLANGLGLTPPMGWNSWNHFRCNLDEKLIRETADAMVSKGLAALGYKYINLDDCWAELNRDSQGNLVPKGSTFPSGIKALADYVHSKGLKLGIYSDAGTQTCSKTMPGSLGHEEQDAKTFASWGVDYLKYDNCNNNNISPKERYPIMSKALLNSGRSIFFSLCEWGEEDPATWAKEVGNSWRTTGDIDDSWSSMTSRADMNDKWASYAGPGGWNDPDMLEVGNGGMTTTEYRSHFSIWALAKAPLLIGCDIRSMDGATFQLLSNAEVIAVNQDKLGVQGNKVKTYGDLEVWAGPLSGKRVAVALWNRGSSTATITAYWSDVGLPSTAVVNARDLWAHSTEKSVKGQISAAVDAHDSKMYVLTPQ
row,SMILES,outcome
1,O=c1[nH]c(=O)n([C@H]2C[C@H](O)[C@@H](CO)O2)cc1Br,inactive
2,COc1ccc2cc([C@H](C)C(=O)O)ccc2c1,inactive
3,CC[N+](CC)(CC)CCOc1cccc(OCC[N+](CC)(CC)CC)c1OCC[N+](CC)(CC)CC,inactive
4,CCCCCCCCCCCCCCCC(=O)NCCO,inactive
5,Cc1nc2c([nH]1)c(=O)n(C)c(=O)n2Cc1ccco1,inactive
6,CNC[C@H](O)c1cccc(O)c1,inactive
7,C1COC(NC(C2CC2)C2CC2)=N1,inactive
8,Nc1cc(=O)[nH]c(N)n1,inactive
9,Nc1ccc(S(=O)(=O)Nc2ccnn2-c2ccccc2)cc1,inactive
10,CC(=O)OCC(=O)[C@@]1(O)CC[C@H]2[C@@H]3CCC4=CC(=O)CC[C@]4(C)[C@H]3C(=O)C[C@@]21C,inactive
11,C[N+](C)(C)CCOC(N)=O,inactive
12,CCN1CCC[C@H]1CNC(=O)c1cc(S(N)(=O)=O)ccc1OC,inactive
13,CN=C(NC#N)NCCSCc1nc[nH]c1C,inactive
14,NCCS(=O)(=O)O,inactive
15,NC1CCN(c2cccc(Cl)n2)CC1,inactive
16,COc1ccc2[nH]cc(CCNC(C)=O)c2c1,inactive
17,NC(=O)c1cnccn1,inactive
18,NC(N)=NC(=O)Cc1c(Cl)cccc1Cl,inactive
19,Cc1cnc(NC(=O)C2=C(O)c3ccccc3S(=O)(=O)N2C)s1,inactive
20,COc1ccc(C2CNC(=O)C2)cc1OC1CCCC1 (stereo not given),inactive
21,O=C(O)CN(CCN(CC(=O)O)CC(=O)O)CCN(CC(=O)O)CC(=O)O,inactive
22,N[C@@H](COP(=O)(O)O)C(=O)O,inactive
23,CC(C)(C)NC[C@H](O)COc1nsnc1N1CCOCC1,inactive
24,Nc1nc2ccc(OC(F)(F)F)cc2s1,inactive
25,CC(=O)c1ccc(S(=O)(=O)NC(=O)NC2CCCCC2)cc1,inactive
26,O=C(O)CCCCCCCC(=O)O,inactive
27,O=C1NCC2(CCN(CCc3ccccc3)CC2)O1,inactive
28,CC(=O)N1CCN(c2ccc(OC[C@H]3CO[C@](Cn4ccnc4)(c4ccc(Cl)cc4Cl)O3)cc2)CC1,inactive
29,O=c1[nH]oc2c1CCNC2,inactive
30,CC(=O)Oc1cc(C(C)C)c(OCCN(C)C)cc1C,inactive
